In publication PMC6212833:
The whole screen tested about 2,000 compounds, of which about 15 (0.8%) showed an effect of 50% or more. The full list was thinned out, with strong results kept by preference. Where a SMILES comes first, the peptide text is derived from it. [ ]: non-standard residue; d: D form. pGlu = O=C1CC[C@@H](C(=O)O)N1; Thz = O=C(O)[C@@H]1CSCN1

test system: Balamuthia mandrillaris (ATCC PRA-291) trophozoites, axenic culture; assay: primary screen, percent inhibition; higher = more effect of the substance; details: 20 µM;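 also: 0% = vehicle wells and 100% = lysate wells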
Experimental: Screening of a clinically approved library of compounds, compiled by the Small Molecule Discovery Center (SMDC) at the UCSF, was completed at 20 µM in 0.2% DMSO. All 2,177 drugs in the library were stored as 10 mM stocks dissolved in 100% DMSO (Sigma-Aldrich) at −20°C. B. mandrillaris amoebae were resuspended in axenic medium and distributed into opaque 384-well plates (Corning) at a density of 3,000 amoebae per well using a BioMek NX liquid handler. Negative-control wells were treated with vehicle only (0.2% DMSO in axenic medium), and positive-control wells simulating total destruction of amoebae were seeded with amoeba lysate generated by 3 consecutive freeze-thaw cycles. Following 72 h of incubation, 30 µl of CellTiter Glo reagent (CTG; Promega) was added to each well. The luminescence was measured with a Promega GloMax-Multi+ plate reader at 2, 4, and 8 h after CTG addition. […] The B-score, representing a plate-based statistical approach for correcting row, column, and edge effects, was also calculated for each compound in the library (75).

SMILES	% Inhibition [%]
N[C@@H](CSSC[C@H](N)C(=O)O)C(=O)O	-0.0671
CCN[C@@H](C)Cc1cccc(C(F)(F)F)c1	20.1
C=CCN1CC[C@]23c4c5ccc(O)c4OC2C(=O)CC[C@@]3(O)[C@H]1C5 (stereo partly drawn)	29.3
O=C1CC[C@@H](C(=O)N2CSC[C@H]2C(=O)O)N1 ([pGlu]-[Thz]-OH)	16.6
C=CCC1(C(C)CCC)C(=O)NC(=O)NC1=O (stereo not drawn)	11.2
O=C(O)CCCCC(=O)O	25.4
CN(C)c1ccc(C(=C2C=CC(=[N+](C)C)C=C2)c2ccc(N(C)C)cc2)cc1	61.7
O=S(=O)(O)CCSSCCS(=O)(=O)O	37.4
CN(C)C(=O)Oc1cc(OC(=O)N(C)C)cc(C(O)CNC(C)(C)C)c1 (stereo not drawn) [255708-L4]	12
CC(=O)OCC(COC(C)=O)OC(C)=O	-1.82
CN/C(=C\[N+](=O)[O-])NCCSCc1csc(CN(C)C)n1	23.7
CC[C@@H]1OC(OC(c2c[nH]cn2)C(NC(=O)c2nc(C(CC(N)=O)NCC(N)C(N)=O)nc(N)c2C)C(=O)NC(C)C(O)C(C)C(=O)NC(C(=O)NCCc2nc(-c3nc(C(=O)NCCCCN=C(N)N)cs3)cs2)C(C)O)[C@@H](O[C@H]2O[C@H](CO)[C@@H](O)[C@H](OC(N)=O)[C@@H]2O)[C@@H](C)[C@@H]1C (stereo partly drawn)	-5.83
CC(=O)OCC(=O)[C@@]1(O)CCC2C3CCC4=CC(=O)CC[C@]4(C)[C@@]3(F)[C@@H](O)C[C@@]21C (stereo partly drawn)	12.2
COc1ccc(OC)c(C(O)C(C)N)c1 (stereo not drawn)	16.7
Nc1c(Br)cc(Br)cc1CNC1CCC(O)CC1 (stereo not drawn)	20.4
Cc1ccc(S(=O)(=O)NC(=O)NN2CC3CCCC3C2)cc1 (stereo not drawn)	10.2
OC[C@H]1O[C@@](CO)(OC[C@@]2(O)O[C@H](CO)[C@@H](O)[C@@H]2O)[C@@H](O)[C@@H]1O	26.1
C[C@@H]1CC[C@H]2[C@@H](C)C(=O)O[C@@H]3O[C@@]4(C)CC[C@@H]1[C@]32OO4	54.5
C[C@@H]1[C@H](O)[C@@H](C)/C=C/C=C/C=C/C=C/C=C/C=C/C=C/[C@H](O[C@@H]2O[C@H](C)[C@@H](O)[C@H](N)[C@@H]2O)C[C@@H]2O[C@](O)(C[C@@H](O)C[C@@H](O)[C@H](O)CC[C@@H](O)C[C@@H](O)CC(=O)O[C@H]1C)C[C@H](O)[C@H]2C(=O)O	25.1
Cc1nnc2n1-c1ccc(Cl)cc1C(c1ccccc1)=NC2	-8.66
O=C(O)C1CSCN1 (stereo not drawn)	29

SMILES	% Inhibition [%]
Clc1ccc(CSC(Cn2ccnc2)c2ccc(Cl)cc2Cl)cc1 (stereo not drawn)	15.3
CC(=O)OCC(=O)[C@@]12OC(C)(C)O[C@@H]1C[C@H]1[C@@H]3C[C@H](F)C4=CC(=O)C=C[C@]4(C)[C@@]3(F)[C@@H](O)C[C@@]12C	11.4
CC[C@]1(O)C[C@H]2CN(CCc3c([nH]c4ccccc34)[C@@](C(=O)OC)(c3cc4c(cc3OC)N(C=O)[C@H]3[C@@](O)(C(=O)OC)[C@H](OC(C)=O)[C@]5(CC)C=CCN6CC[C@]43[C@@H]65)C2)C1	9.62
COc1ccc2cc([C@H](C)C(=O)O)ccc2c1 [130714-L6]	22.7
O=C(Nc1ccccc1)OCC(CN1CCCCC1)OC(=O)Nc1ccccc1 (stereo not drawn)	9.34
CCCCCCCCCCOc1cc2c(O)c(C(=O)OCC)cnc2cc1OCC	-12.8
CN/C(=C/[N+](=O)[O-])NCCSCc1ccc(CN(C)C)o1	7.74
CC(CCc1ccc(O)cc1)NCC(O)c1ccc(O)cc1 (stereo not drawn)	-1.52
CN1CCc2c(c3ccccc3n2Cc2ccccc2)C1	34.1
CCN(CC)CCNC(=O)c1c(C)[nH]c(/C=C2\C(=O)Nc3ccc(F)cc32)c1C	6.48
O=S(=O)(O)CCS	8.32
CC1(C)O[C@]2(C)CC[C@H]1CC2	17.9
C[C@H](CCC(=O)O)[C@H]1CCC2C3C(=O)CC4CC(=O)CC[C@]4(C)C3CC(=O)[C@@]21C (stereo partly drawn)	17.3
CC(=O)Nc1c(I)c(C(=O)N[C@H]2C(O)O[C@H](CO)[C@@H](O)[C@@H]2O)c(I)c(N(C)C(C)=O)c1I (stereo partly drawn)	8.04
NC[C@H]1O[C@H](O[C@H]2[C@H](O)[C@@H](O[C@H]3O[C@H](CO)[C@@H](O)[C@H](N)[C@H]3O)[C@H](N)C[C@@H]2N)[C@H](O)[C@@H](O)[C@@H]1O	16
Clc1ccc(C(Cn2ccnc2)OCc2ccsc2Cl)c(Cl)c1 (stereo not drawn) [735884-L3]	5.23
O=C(O)c1ccc[n+]([O-])c1	20.7
CN1C2CCC1CC(OC(=O)[C@H](CO)c1ccccc1)C2 (stereo partly drawn)	23
CC(=O)[C@H]1CC[C@H]2[C@@H]3CC=C4C[C@@H](OC(=O)CCC(=O)O)CC[C@]4(C)[C@H]3CC[C@]12C	-6.88
O=C(O)C1=C(CSc2nnnn2CS(=O)(=O)O)CS[C@@H]2C(NC(=O)[C@H](O)c3ccccc3)C(=O)N12 (stereo partly drawn)	15.1
C[N+]1(C)[C@H]2CC(OC(=O)[C@H](CO)c3ccccc3)C[C@H]1C1OC12 (stereo partly drawn)	14.3

SMILES	% Inhibition [%]
Cc1nnc(SCC2=C(C(=O)O)N3C(=O)[C@@H](NC(=O)Cn4cnnn4)[C@H]3SC2)s1	10.9
C[C@H]1[C@H](OC(=O)CCC(=O)O)O[C@@H]2O[C@@]3(C)CC[C@H]4[C@H](C)CC[C@@H]1[C@@]24OO3	56.1
COC1O[C@@H]2O[C@@]3(C)CC[C@H]4[C@H](C)CC[C@@H]([C@H]1C)[C@@]24OO3 (stereo partly drawn)	-11.8
C1N2CN3CN1CN(C2)C3	25.9
N=C(N)N	14.8
CC[N+](CC)(CC(=O)Nc1c(C)cccc1C)Cc1ccccc1	14
CC[C@@]1(O)C(=O)OCc2c1cc1n(c2=O)Cc2cc3c([N+](=O)[O-])cccc3nc2-1	-33
Cc1c(N(C)C)c(=O)n(-c2ccccc2)n1C	29.7
COc1ccc2c3c1O[C@H]1[C@@H](O)C=C[C@H]4[C@@H](C2)N(C)CC[C@@]341	10.8
CC(=O)[C@@]1(O)CC[C@H]2[C@@H]3C[C@H](C)C4=CC(=O)C=C[C@]4(C)[C@@]3(F)[C@@H](O)C[C@@]21C	10.1
CCN(CC)C(=O)C1CN2CCc3cc(OC)c(OC)cc3C2CC1OC(C)=O (stereo not drawn)	18.9
C=Cc1c(C)c2cc3[nH]c(cc4nc(cc5nc(cc1[nH]2)C(C)=C5CCC(=O)O)C(CCC(=O)O)=C4C)c(C)c3C=C	5.79
CC(C)C[C@H](NC(=O)[C@@H](Cc1c[nH]c2ccccc12)NC(=O)[C@H](Cc1ccc(O)cc1)NC(=O)[C@H](CO)NC(=O)[C@H](Cc1c[nH]c2ccccc12)NC(=O)[C@H](Cc1c[nH]cn1)NC(=O)[C@@H]1CCC(=O)N1)C(=O)N[C@@H](CCCN=C(N)N)C(=O)N1CCC[C@H]1C(=O)NCC(N)=O	9.31
CN1C2C[C@@H](OC(=O)[C@H](CO)c3ccccc3)CC1[C@@H]1O[C@H]21	0.52
O=c1c2ccccc2[se]n1-c1ccccc1	19.3
Cc1ccc(-c2cc(C(F)(F)F)nn2-c2ccc(S(N)(=O)=O)cc2)cc1	20.5
CN1C(C(=O)Nc2ccccn2)=C(O)c2ccccc2S1(=O)=O	6.97
C[N+](C)(C)CCCCCC[N+](C)(C)C	26
CCCCC(=O)N(Cc1ccc(-c2ccccc2-c2nn[nH]n2)cc1)[C@H](C(=O)O)C(C)C	21.1
C[C@]12CCC3c4ccc(OS(=O)(=O)O)cc4CCC3C1CCC2=O (stereo partly drawn)	-1.63
OCCN1CCN(CCCN2c3ccccc3Sc3ccc(Cl)cc32)CC1	33.5

SMILES	% Inhibition [%]
COc1ccc(-n2nc(CCC(=O)N(C)O)cc2-c2ccc(Cl)cc2)cc1	16
CN(C)CCC[C@@]1(c2ccc(F)cc2)OCc2cc(C#N)ccc21 [131042-L4]	26.2
COCCCOc1cc(C[C@@H](C[C@H](N)[C@@H](O)C[C@H](C(=O)NCC(C)(C)C(N)=O)C(C)C)C(C)C)ccc1OC	-4.92
Cc1cc2c(cc1S(N)(=O)=O)S(=O)(=O)CCC2	25.8
C=CCCCCCCCCC(=O)O [735790-L3]	30.5
CN1CCN(C(=O)O[C@H]2c3nccnc3C(=O)N2c2ccc(Cl)cn2)CC1	9.05
CC(=O)OCC(=O)[C@@]1(O)CC[C@H]2[C@@H]3CCC4=CC(=O)CC[C@]4(C)[C@@]3(F)[C@@H](O)C[C@@]21C	17.7
C[C@@H]1CC[C@H]2[C@@H](C)C(O)O[C@@H]3O[C@@]4(C)CC[C@@H]1[C@]32OO4 (stereo partly drawn)	56.5
Clc1ccccc1CN1CCc2sccc2C1	30.2
CCC(=O)OCC(=O)C1(OC(=O)CC)C(C)CC2C3CCC4=CC(=O)C=CC4(C)C3(Cl)C(O)CC21C (stereo not drawn)	22.7
CCN(CC)CCOC(=O)C(Cc1cccc2ccccc12)CC1CCCO1 (stereo not drawn)	24.5
Nc1nc(O)ncc1F	15.6
CC1(C)S[C@@H]2[C@H](NC(=O)[C@H](NC(=O)N3CCN(S(C)(=O)=O)C3=O)c3ccccc3)C(=O)N2[C@H]1C(=O)O	18.9
CC(=O)N[C@@H](CS)C(=O)O [129971-L5]	0.0866
CCCCCN(C)CCC(O)(P(=O)(O)O)P(=O)(O)O [756736-L2]	25.4
Cc1ccc(S(=O)(=O)NC(=O)NN2CCCCCC2)cc1	32
O=C(O)CCC(=O)OC[C@@H](NC(=O)C(Cl)Cl)[C@H](O)c1ccc([N+](=O)[O-])cc1	-36.5
C[C@H]1[C@@H](OC(=O)CCC(=O)O)O[C@@H]2O[C@]3(C)CC[C@H]4[C@H](C)CC[C@@H]1[C@@]24OO3	52.3
CC[C@H]1OC(=O)[C@H](C)[C@@H](O[C@H]2C[C@@](C)(OC)[C@@H](O)[C@H](C)O2)[C@H](C)[C@@H](O[C@@H]2O[C@H](C)C[C@H](N(C)C)[C@H]2O)[C@](C)(OC)C[C@@H](C)C(=O)[C@H](C)[C@@H](O)[C@]1(C)O	8.87
CCC1C(C)=NN=C(c2ccc(OC)c(OC)c2)c2cc(OC)c(OC)cc21 (stereo not drawn)	11.9
CNCCCC12CCC(c3ccccc31)c1ccccc12	15.2
